# Screening results: PubChem BioAssay, several laboratories
# Shown are actives, neighbours in structure and some others; about 4.6% of the full set was active somewhere.
# ADAM10 inh: inhibitors of human ADAM10; O14672; recombinant ADAM10, EDANS/DABCYL FRET peptide cleavage, 3 h; inhibition, % at 7 µM; 0.62% of 370,000 active; AID 720582;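 active means inhibition above a per-campaign cutoff equal to the mean of compounds falling between control-based bounds plus 3 SD, cut at about 20% in these data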;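 further: 0% = DMSO wells while the 100% control is not disclosed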
# KLK7 zymogen act: proKLK7 (human) activation, primary screen; activation, % at 7 µM; purified proKLK7, EDANS-DABCYL substrate fluorescence; 100% is mature enzyme control, 0% vehicle; AID 652039; 0.9% of 370,000 active;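 active means activation above the mean of all tested compounds plus 3 SD, computed per campaign excluding outliers beyond control limits, cut at about 13% in these data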
# FAS TE block: FAS thioesterase (human) inhibition. P49327. recombinant FAS-TE, OMFH fluorogenic substrate, fluorescence endpoint. inhibition, % at 15 µM. 0.67% of 360,000 active. AID 602261;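 active means compounds whose normalised, plate-corrected inhibition of enzyme fluorescence in the single-dose primary screen is 50% or more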;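 further: 0% = DMSO with enzyme and 100% = substrate without enzyme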
# ADAM17 inh: inhibitors of human ADAM17; P78536; recombinant ADAM17, EDANS/DABCYL FRET peptide cleavage; inhibition, % at 6.95 µM; 0.83% of 370,000 active;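 active means inhibition above the mean of compounds lying between control limits plus 3 SD, set per campaign, cut at about 8.5% in these data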;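 further: 0% = DMSO-only wells as the low control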
# GRIN3A LBD mod: modulates the human NR3A ligand-binding domain | NR3A LBD differential scanning fluorimetry, Tm shift; 0% = protein alone, 100% = glycine-bound protein | Tm shift relative to glycine control, % at 25 µM | 2.5% of 340,000 active;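 active means melting temperature shift of at least 10% of the positive control shift, at one fixed dose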
# * = called active by the depositor; i = inactive; x = no result shown.
SMILES,ADAM10 inh,KLK7 zymogen act,FAS TE block,ADAM17 inh,GRIN3A LBD mod
Cc1ccc(C(=O)Nc2ccc(Nc3ccccc3)cc2)cc1Br,12.4,-0.7,35.9,8.2,25.5*
COC(=O)C1=C(C)N(Cc2ccccc2C(F)(F)F)C(=NCc2ccccc2C(F)(F)F)NC1c1ccc(F)cc1 (stereo unspecified),0.8,-0.1,x,-0.8,x
CCN=C1S/C(=C/c2cc(C)n(-c3ccc(Cl)cc3F)c2C)C(=O)N1CC,-11.1,x,x,-9.0,x
O=C(Nc1cccc(Cl)c1)Nc1sccc1-c1nc2ccccc2s1,-47.0,-239.2,36.2,-18.2,28.6*
COc1ccc2oc(C(=O)Nc3nc4ccc(S(C)(=O)=O)cc4s3)c(C)c2c1,-70.7,-4.5,-10.1,-24.3,19.0*
Cc1cccc(NC(=S)NCCSc2ccc(Cl)cc2)c1,8.3,-0.1,40.4,-0.7,14.3*
O=C(O)C(Cc1ccccc1)N1C(=O)c2c(Cl)c(Cl)c(Cl)c(Cl)c2C1=O (stereo unspecified),-2.9,0.9,-28.8,0.5,11.3*
O=C(Nc1ccc2ncccc2c1)c1cccc(Br)c1,-1.9,-0.6,-1.0,-2.4,22.4*
CN1C(=O)c2cc(NC(=O)Nc3ccccc3)ccc2OC[C@H]2O[C@@H](CC(=O)NC3Cc4ccccc4C3)CC[C@@H]21,8.2,-0.1,x,-3.4,x
O=C(Nc1ccccc1)Nc1ccc2ccccc2c1,-7.0,0.5,0.4,-2.8,25.8*
C/C(=N\NC(=S)NCCc1ccccc1)c1ccc(O)cc1O,-4.1,-0.9,15.4,4.0,17.4*
O=C1c2ccccc2C(=O)N1c1ccccc1,-13.4,0.1,-4.8,-5.0,-1.1
Cc1ccc(C(=O)CN2C(=O)C(=O)N(Cc3ccccc3)C2=O)cc1,-1.1,0.4,-0.7,-2.3,17.9*
COc1ccc(-c2nc(-c3ccc(O)cc3O)cs2)cc1OC,1.4,-0.2,34.6,2.5,26.2*
O=C(Nc1ccccc1)c1cc2ccc3ccccc3c2s1,6.9,-1.7,11.9,-1.9,33.0*
O=C(CSc1nc2ccccc2c(=O)[nH]1)NC1CCCCC1,8.0,x,x,-0.8,x
C=CC[n+]1c(-c2ccc(Cl)cc2Cl)csc1Nc1ccc(NC(C)=O)cc1,26.8*,-0.1,15.5,8.4,-10.3
Cc1cccc2sc(N(CCN(C)C)C(=O)c3cc(Cl)sc3Cl)nc12,-2.6,-0.3,13.3,-5.3,10.7*
O=C(N1CCCCC1)C12CC3CC(C1)CC(C(=O)N1CCCCC1)(C3)C2,1.5,1.1,-2.9,-2.8,21.1*
O=C(OC12CCCN(C1)/C(=C/c1ccccc1)C2)C1CCCC1 (stereo unspecified),-7.9,0.2,x,-2.5,x
Cc1ccnc(SCc2cc(=O)c(OC(=O)c3ccc(C#N)cc3)co2)n1,-8.2,x,x,-1.2,x
CCCCCCCCN1C(=O)[C@@H](CC(=O)NCC2CCCCC2)C[C@@]2(C(=O)OC)C1=C[C@H](C1CCCC1)O[C@@H]2C,3.3,-0.6,x,-1.2,x
CCn1c2ccccc2c2cc(/C=N/NC(=O)c3ccc(O)cc3)ccc21,-189.1,-15.3,9.3,-54.5,38.4*
C=CCn1c(SCC(=O)Nc2ccc(O)cc2)nc2sc(CC)cc2c1=O,0.9,0.1,1.0,-2.6,33.5*
CCOCCCn1c(=NC(C)=O)c(C#N)cc2c(=O)n3cccc(C)c3nc21,i,11.6,24.8,i,0.5
SMILES,ADAM10 inh,KLK7 zymogen act,FAS TE block,ADAM17 inh,GRIN3A LBD mod
COc1ccc(Nc2nc(-c3c[nH]c4ccccc34)cs2)cc1,10.3,-0.3,6.4,6.1,3.0
CCOc1ccc(NC(=O)Nc2ccc3nccnc3c2)cc1,-13.3,-0.5,-0.2,-5.4,24.2*
CCCCCCCCN1C(=O)[C@@H](CC(=O)NCc2cccs2)C[C@@]2(C(=O)OC)C1=C[C@H](C1CCCC1)O[C@@H]2C,-6.3,0.3,x,-3.8,x
COc1ccc(Nc2cc(Nc3ccccc3)ncn2)cc1,4.1,-0.6,-6.3,0.8,30.8*
Cc1ccc2c(C)c(C)c(=O)n(C)c2c1,-38.6,0.0,-9.8,-9.8,11.2*
O=c1cc(-c2ccc(O)c(O)c2)oc2cc(O)cc(O)c12,4.8,0.2,-3.4,2.2,9.9
COCCNC(=O)C[C@H]1CC[C@H]2[C@@H](COc3ccc(NS(=O)(=O)c4ccc(Cl)cc4)cc3C(=O)N2C)O1,3.3,0.3,x,-0.6,x
O=C(NCC1CCN(C(=O)C(=O)c2cc3ccccc3o2)CC1)c1cccnc1,-1.5,-0.1,x,-3.9,x
Cc1ccc(NC(=O)C(=O)Nc2ccccn2)cc1,3.3,0.2,-12.1,-1.0,3.1
O=C(Nc1ccc2c(c1)OCO2)Nc1ccc(F)cc1F,10.6,0.3,-7.4,-1.6,0.6
Oc1ccccc1/C=N/NC(=S)NCCc1ccccc1,-16.0,-58.2,17.3,-6.1,27.7*
CCOC(=O)C1C(C(C)=O)=C(c2ccccc2)c2ccccc2N1S(=O)(=O)C(F)(F)F (stereo unspecified),-6.1,0.1,15.5,-5.7,11.3*
O=C(c1ccc(Cl)cc1)N1CCN(c2cccc3[nH]ccc23)CC1,3.1,0.1,2.8,-2.0,15.4*
O=C(c1ccc(Br)cc1)c1sc(N2CCOCC2)nc1-c1ccccc1,6.9,-0.2,28.1,-0.7,-0.3
O=S(=O)(Nc1cccc(-c2cn3cccnc3n2)c1)c1ccc(-c2ccccc2)cc1,-440.4,-11.8,16.4,-181.6,4.9
COc1ccc(NC(=O)CSc2nnc(-c3cccc(O)c3)o2)cc1,-6.3,0.5,-3.4,-0.9,13.9*
Cc1cccc(S(=O)(=O)c2c(N)n(/N=C/c3ccco3)c3nc4ccccc4nc23)c1,-172.5,1.2,39.3,-56.9,8.2
O=C(Nc1ccc(Nc2ccccc2)cc1)c1ccc(Br)cc1,-3.0,1.0,-2.2,-3.8,36.3*
COc1ccc(Nc2ncnc3sc(-c4ccccc4)cc23)cc1,-180.7,-10.3,30.2,-49.8,16.4*
COC(=O)c1cc(S(=O)(=O)Nc2nn(C)c3ccccc23)oc1C,-1.0,0.0,-4.8,-0.7,11.0*
O=C(NNC(=O)c1cc(-c2ccc(Cl)cc2Cl)nc2ccccc12)Nc1ccccc1,-7.0,-0.6,38.3,-3.5,30.3*
O=[N+]([O-])c1ccc(C(O)CNC(=S)Nc2ccccc2)cc1 (stereo unspecified),12.8,0.2,9.5,1.7,12.5*
